We go through 15 compounds from PubChem BioAssay.

In test [1] the test system is TRPC4 beta (transient receptor potential cation channel C4), mouse. The experiment in a line: activators of mouse TRPC4 channel, confirmation, cell-based, Fluo4 calcium, HEK293 TRPC4beta/mu-opioid, duplicates, 10 µM (AID 2426;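 active = fluorescence ratio normalized to control raised more than 50% in primary screen plus both repeat runs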). The note with it: Fluo4 calcium fluorescence, at 10 µM; hits give high values.
Test [2] relates to transient receptor potential cation channel C4 beta (TRPC4), mouse. The experiment in a line: activators of mouse TRPC4 channel, confirmation, cell-based, second round, Fluo4, HEK293 TRPC4beta/mu-opioid, 1 µM (AID 2461;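 active = primary screen active and over 50% activation in each of two duplicate runs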). The note with it: Fluo4 calcium fluorescence, at 1 µM; hits give high values.
The subject of test [3] is TRPC4 (transient receptor potential cation channel C4 beta), mouse. The experiment in a line: positive allosteric modulators of mouse TRPC4, confirmation, cell-based, second round, Fluo-4, HEK293 TRPC4beta/mu-opioid, 1 µM (AID 2554;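 active = primary screen hit whose fluorescence ratio, in both repeats, exceeds the weak agonist control mean by 3 SD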). The note with it: DAMGO EC20, Fluo-4 calcium flux, at 1 µM; hits give high values. In general terms: Calcium flux is commonly read through the fluorescence of an indicator in the cells.

The subject of test [4] is TRPC4 beta (transient receptor potential cation channel C4), mouse. The experiment in a line: positive allosteric modulators of mouse TRPC4, confirmation, cell-based, Fluo-4, HEK293 TRPC4beta/mu-opioid (AID 2555). The note with it: DAMGO EC20, Fluo-4 calcium flux, at 10 µM; hits give high values.
Test [5] deals with Short transient receptor potential channel 4 (Mus musculus) (UniProt Q9QUQ5). Description: inhibitors of mouse TRPC4 channel, confirmation, cell-based, Fluo4, HEK293 TRPC4beta/mu-opioid (AID 2636;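 active = calcium signal cut by more than 3 SD below the full-agonist control yet still positive, in both repeats and the earlier primary screen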). The note with it: DAMGO, Fluo4 calcium flux, at 10 µM; hits give high values.
Short transient receptor potential channel 4 (Mus musculus), sequence (Q9QUQ5 whole entry, looked up): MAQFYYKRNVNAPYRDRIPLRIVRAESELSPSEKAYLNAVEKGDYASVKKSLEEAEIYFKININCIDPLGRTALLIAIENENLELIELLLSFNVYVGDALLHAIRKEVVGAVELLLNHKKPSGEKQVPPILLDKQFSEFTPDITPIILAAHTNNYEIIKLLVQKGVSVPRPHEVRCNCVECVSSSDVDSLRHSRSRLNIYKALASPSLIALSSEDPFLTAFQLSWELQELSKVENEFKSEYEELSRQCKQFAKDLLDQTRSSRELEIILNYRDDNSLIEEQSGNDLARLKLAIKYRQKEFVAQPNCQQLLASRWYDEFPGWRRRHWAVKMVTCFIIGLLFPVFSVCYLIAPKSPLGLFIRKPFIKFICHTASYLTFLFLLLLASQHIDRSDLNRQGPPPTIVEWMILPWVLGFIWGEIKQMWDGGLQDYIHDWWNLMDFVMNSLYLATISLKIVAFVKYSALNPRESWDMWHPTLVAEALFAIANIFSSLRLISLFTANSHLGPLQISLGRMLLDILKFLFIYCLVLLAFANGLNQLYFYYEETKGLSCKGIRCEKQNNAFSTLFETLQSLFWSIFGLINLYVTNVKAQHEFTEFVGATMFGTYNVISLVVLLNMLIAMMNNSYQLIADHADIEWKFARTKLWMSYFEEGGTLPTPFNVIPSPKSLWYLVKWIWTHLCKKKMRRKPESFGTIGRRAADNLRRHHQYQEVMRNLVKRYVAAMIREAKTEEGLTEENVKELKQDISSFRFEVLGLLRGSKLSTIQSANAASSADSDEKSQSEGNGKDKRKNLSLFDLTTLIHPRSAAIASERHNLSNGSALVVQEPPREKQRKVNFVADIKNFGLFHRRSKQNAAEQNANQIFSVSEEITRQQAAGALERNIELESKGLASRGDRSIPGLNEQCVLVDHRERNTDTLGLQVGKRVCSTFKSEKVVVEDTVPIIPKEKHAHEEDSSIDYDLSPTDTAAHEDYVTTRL
Test [6] shares this target. The experiment in a line: inhibitors of mouse TRPC4 channel, confirmation, cell-based, second round, Fluo4, HEK293 TRPC4beta/mu-opioid, 1 µM (AID 2637;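 active = calcium signal ratio cut to more than 3 SD under the fully stimulated control mean yet still positive, in both repeats and the primary screen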;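 as to inhibition: percent of integrated ratio relative to wells lacking test compound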). The note with it: Fluo4 calcium flux, DAMGO, at 1 µM; hits give high values.
Test [7] shares this target. Description: mouse TRPC4 channel activators, dose response, cell-based, HEK293 TRPC4/mu-opioid, Fluo-4 calcium (AID 434937;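 active = primary screen activator hit with a dose response curve and TRPC4 channel activation at any tested dose; inactive = no activation, no dose response, or not a primary hit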).
Test [8] has the same target. Description: TRPC4 positive allosteric modulators, dose response, cell-based, HEK293 TRPC4/mu-opioid, Fluo-4 calcium, EC20 DAMGO (AID 434941;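 active = earlier screen potentiator hit that boosts the TRPC4 ion channel at some dose, with a dose response; inactive = no potentiation, no dose response, or not a prior hit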;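 also: calcium entry triggered by an EC20 dose of DAMGO at the co-expressed mu-opioid receptor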).
Test [9] concerns the target Short transient receptor potential channel 6 (Mus musculus) (UniProt Q61143). Description: inhibition of mouse TRPC6 channel, confirmation, selectivity assay for TRPC4 inhibitor project, cell-based, HEK293, membrane potential dye, duplicate (AID 434948;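 active = active in primary screen and both duplicates, each dropping signal beyond three positive-control SD with fluorescence still positive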). The note with it: HEK293 TRPC6, membrane potential dye fluorescence, at 10 µM, stimulated with maximal-effect acetylcholine; hits give high values.

Test [10] has the same target. The experiment in a line: activation of mouse TRPC6 channel, confirmation, selectivity assay for TRPC4 activator project, cell-based, HEK293, membrane potential dye, duplicate (AID 434950;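 active = membrane potential signal rise above negative control mean plus 3 SD in both duplicates, also active in the earlier TRPC4 screen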). The note with it: HEK293 TRPC6, membrane potential fluorescence, at 10 µM; hits give high values.
The target is the same in test [11]. The experiment in a line: TRPC6 potentiation by TRPC4 potentiator hits, confirmation, selectivity assay for TRPC4 potentiator project, HEK293 cells, membrane potential dye, duplicate (AID 434952;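 active = compound raising the membrane signal above positive-control mean plus 3 SD in both repeats, and a primary screen hit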). The note with it: HEK293 TRPC6, membrane potential dye fluorescence, at 10 µM, maximal acetylcholine added after compound; hits give high values.
For test [12], the target named is Short transient receptor potential channel 4 (Mus musculus) (UniProt Q9QUQ5). Description: calcium flux activators in TRPC4/5HT1a cells, counter-screen for TRPC4 activator project, cell-based, second counter screen, HEK293 TRPC4/5HT1a, Fluo-4 (AID 434977;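 active = calcium signal rise above buffer-control mean plus 5 SD in both duplicates, and also a hit in the primary screen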). The note with it: Fluo-4 calcium flux, at 10 µM; hits give high values.
Test [13] can be described thus: calcium flux inhibitors in TRPC4/5HT1a cells, confirmation, counter-screen for TRPC4 inhibitor project, cell-based, second counter screen, HEK293 TRPC4/5HT1a, Fluo-4 (AID 434978;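 active = primary screen active whose calcium signal fell more than 3 SD beyond the full-serotonin control mean in both duplicate plates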;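 as to outcome: serotonin given first at submaximal then at maximal dose after compound preincubation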). The note with it: Fluo-4 calcium flux, at 10 µM, serotonin added to trigger calcium flux; hits give high values.
The subject of test [14] is TRPC4 (mouse), co-expressed with 5HT1a in HEK293. The experiment in a line: calcium flux potentiators in TRPC4/5HT1a cells, confirmation, counter-screen for TRPC4 potentiator project, cell-based, second counter screen, HEK293 TRPC4/5HT1a, Fluo-4 (AID 434979;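 active = signal rise over 3 SD above mean of control wells given weak agonist, in both repeats and first screen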). The note with it: Fluo-4 calcium flux, at 10 µM, serotonin added at its EC20 dose; hits give high values.
Test [15] is described as follows: calcium flux activation in mu-opioid HEK293 cells, confirmation, counter-screen for TRPC4 activator project, cell-based, HEK293 mu-opioid receptor line (AID 449723;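 active = hit in primary screen, with calcium signal over 5 SD above buffer well mean in both duplicates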;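 also: counter screen cells carry the mu-opioid receptor alone and lack TRPC4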). The note with it: Fluo-4 calcium fluorescence, at 10 µM; hits give high values.
Test [16] can be described thus: calcium flux enhancement in mu-opioid HEK293 cells, confirmation, counter-screen for TRPC4 allosteric potentiator project, cell-based, HEK293 mu-opioid receptor line (AID 449724;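 active = calcium signal rise more than 3 SD above the low-dose agonist control mean, in both duplicate plates and the primary screen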;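 also: HEK293 cells carrying mu-opioid receptor only with no TRPC4 channel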). The note with it: Fluo-4 calcium flux, at 10 µM, compound added before EC20 DAMGO stimulus; hits give high values.

For part of these data: Potency and affinity values are given separately. The source made the active and inactive calls.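 The calls were made as follows, unless noted: active = primary screen hit whose calcium fluorescence ratio, in both repeats, exceeds the weak agonist control mean by 3 SD; inactive = the rest.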

Short transient receptor potential channel 6 (Mus musculus), sequence (Q61143 whole entry, looked up): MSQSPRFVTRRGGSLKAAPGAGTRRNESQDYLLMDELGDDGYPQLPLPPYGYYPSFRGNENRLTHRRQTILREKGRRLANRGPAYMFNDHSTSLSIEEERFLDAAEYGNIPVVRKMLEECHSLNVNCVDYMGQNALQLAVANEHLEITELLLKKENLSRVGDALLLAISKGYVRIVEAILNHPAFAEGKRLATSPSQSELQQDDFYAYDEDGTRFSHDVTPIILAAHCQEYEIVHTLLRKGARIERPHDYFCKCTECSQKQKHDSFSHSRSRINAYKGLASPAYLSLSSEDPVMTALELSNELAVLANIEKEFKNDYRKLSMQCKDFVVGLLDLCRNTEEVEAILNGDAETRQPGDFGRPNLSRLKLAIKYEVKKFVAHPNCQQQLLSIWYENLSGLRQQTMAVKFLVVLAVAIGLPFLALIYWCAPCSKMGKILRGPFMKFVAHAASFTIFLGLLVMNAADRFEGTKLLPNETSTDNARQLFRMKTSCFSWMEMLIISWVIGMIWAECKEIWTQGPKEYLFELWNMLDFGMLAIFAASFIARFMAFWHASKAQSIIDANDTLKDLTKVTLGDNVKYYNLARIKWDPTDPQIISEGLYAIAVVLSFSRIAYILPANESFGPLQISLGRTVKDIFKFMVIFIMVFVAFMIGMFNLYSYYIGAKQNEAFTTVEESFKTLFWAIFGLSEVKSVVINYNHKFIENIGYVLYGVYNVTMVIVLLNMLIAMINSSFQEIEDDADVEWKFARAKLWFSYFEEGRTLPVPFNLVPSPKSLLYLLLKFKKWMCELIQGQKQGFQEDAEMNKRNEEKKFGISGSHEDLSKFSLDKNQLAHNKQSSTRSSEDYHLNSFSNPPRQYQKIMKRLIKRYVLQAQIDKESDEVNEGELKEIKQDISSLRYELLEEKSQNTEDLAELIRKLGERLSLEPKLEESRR

The term inhibition denotes the drop in the measured response relative to a control, in per cent. Consider `Cc1c(CN2CCC(n3nccc3NC(=O)CCc3ccccc3)CC2)cnn1C`, for which the result in test [1], in [2], in [3], in test [4], in test [7] and in test [8] was inactive. In addition, the call in test [9], in [10], in test [11], in test [12], in test [13] and in [14] was inactive. In addition, the result in test [15] and in test [16] was inactive. Further, the values for the inhibition in test [5] and in test [6] were 94% (active) and 68% (active), respectively.
Turning to `CC1(C)CC(NC(=O)c2cc(COc3cccc(C(F)(F)F)c3)on2)CCO1` (stereo not given), the outcome in test [1], in test [2], in test [3], in [4], in test [6] and in [7] was inactive. Further, the outcome in test [8], in [9], in test [10], in [11], in [12] and in [14] was inactive. For the same compound, the result in test [15] and in [16] was inactive. The inhibition is 90% (active) in test [5] and 25.2% (active) in test [13].
Regarding `COc1ccc(CNC(=O)CN(C)Cc2ccccc2F)cc1OC`, the result in test [1], in [2], in test [3], in test [4], in test [6] and in test [7] was inactive. The result in test [8], in [9], in [10], in test [11], in [12] and in [14] was inactive. Further, the result in [15] and in [16] was inactive. The inhibition was 86% (active) in [5] and 34.9% (active) in test [13].
Consider `CC[n+]1c(/C=C/Nc2ccccc2)oc2ccc(OC)cc21`, for which the outcome in test [1], in test [2], in [3], in test [4], in test [6] and in [7] was inactive. For the same compound, the result in [8], in [10], in test [11], in test [12], in test [14] and in test [15] was inactive. The outcome in test [16] was inactive. In addition, the inhibition in [5] was 92% (active); in [9] it was 46.5% (active); in [13] it was 34% (active).
As to `O=C(Nc1ccc(F)cc1)N1CCN2C(=O)c3ccccc3C12c1ccccc1` (stereo not given), the outcome in test [1], in [2], in test [3], in test [4], in test [6] and in [7] was inactive. Also, the result in test [8], in [9], in [10], in [11], in test [12] and in [13] was inactive. For the same compound, the result in test [14], in [15] and in test [16] was inactive. In addition, the inhibition in test [5] is 68% (active).
Turning to `CN(C)CCCNc1c2ccccc2nc2ccccc12`, the outcome in test [1], in [2], in test [3], in test [4], in [7] and in test [8] was inactive. Besides, the call in [9], in [10], in test [11], in [12], in test [14] and in test [15] was inactive. Further, in test [16], the result was inactive. For the same compound, the figures for the inhibition in [5], in test [6] and in [13] were 94% (active), 62% (active) and 22.7% (active), respectively.
Turning to `Cc1cccn2cc(-c3c[nH]c4ccccc34)nc12`, the outcome in [1], in [2], in [3], in test [4], in test [5] and in test [6] was inactive. In addition, the result in test [7], in [8], in test [10], in test [11], in [12] and in [14] was inactive. The result in [15] and in [16] was inactive. The inhibition is 33% (active) in test [9] and 35.1% (active) in test [13].
On to `Nc1cc(C(F)(F)F)ccc1Nc1ccccc1`, for which the result in [1], in test [2], in test [3], in [4], in [6] and in test [7] was inactive. Besides, the outcome in [8], in [9], in [10], in test [11], in test [12] and in [14] was inactive. Also, the outcome in [15] and in [16] was inactive. The inhibition is 90% (active) in test [5] and 27.6% (active) in test [13].
With `CCCn1c(NC(=O)c2cccc(S(=O)(=O)N3CCCC3)c2)nc2ccccc21`, the outcome in [1], in [2], in test [6], in [7], in test [8] and in test [9] was inactive. Besides, the compound was classed as inactive in test [10], in test [11], in test [12], in test [13], in test [15] and in [16]. Moreover, the potentiation was 11% (active) in [3], 64% (active) in test [4] and 24.4% (active) in test [14]. Also, in test [5], the inhibition was 87% (active).
`CC(C)Cc1nc(N2CCOCC2)c(C#N)c2c1CCC2`: the outcome in test [1], in test [2], in test [3], in [4], in test [7] and in [8] was inactive. In addition, the compound was classed as inactive in test [9], in test [10], in [11], in test [12], in [14] and in test [15]. Further, the result in test [16] was inactive. For the same compound, the inhibition in [5] was 76% (active); in [6] it was 50% (active); in [13], 35.1% (active).
As to `OC(COc1ccccc1)CN1C2=NCCCN2c2ccccc21` (stereo not given), the result in test [1], in test [2], in [3], in test [4], in test [6] and in test [7] was inactive. For the same compound, the outcome in [8], in test [9], in test [10], in test [11], in test [12] and in test [13] was inactive. Besides, the result in test [14], in [15] and in test [16] was inactive. Moreover, the inhibition in test [5] is 84% (active).
In the case of `COc1cc(CNC2CCCC2)c(Br)cc1OCc1ccccc1`, the outcome in [1], in test [2], in test [3], in test [4], in [6] and in test [7] was inactive. Moreover, the result in test [8], in [9], in [10], in test [11], in test [12] and in [14] was inactive. For the same compound, the result in test [15] and in test [16] was inactive. The figures for the inhibition in [5] and in test [13] were 87% (active) and 34.4% (active), respectively.
With `O=C(Nc1ccccc1Oc1cccnc1)C1CCCN(Cc2cccc(Cl)c2)C1` (stereo not given), the result in test [1], in [2], in [3], in [4], in [6] and in test [7] was inactive. The outcome in test [8], in [9], in [10], in test [11], in test [12] and in test [14] was inactive. The outcome in [15] and in test [16] was inactive. Moreover, the figures for the inhibition in [5] and in test [13] were 89% (active) and 33.5% (active), respectively.
For the compound `N=c1c2c(n(Cc3ccc(Cl)cc3)c3c1CCC3)CCC2`, the result in test [1], in test [2], in test [3], in test [4], in test [7] and in test [8] was inactive. The result in test [10], in test [11], in test [12], in test [14], in [15] and in test [16] was inactive. Moreover, the inhibition in test [5] is 96% (active); in test [6], 50% (active); in [9] it was 34.5% (active); in test [13] it was 10.6% (active).
Regarding `COCC(C)NC(C(=O)Nc1ccc(Cl)c([N+](=O)[O-])c1)c1ccccc1` (stereo not given), the result in test [1], in [2], in [3], in test [4], in [6] and in [7] was inactive. Also, the result in test [8], in test [9], in [10], in test [11], in test [12] and in test [13] was inactive. Further, the outcome in test [14], in [15] and in [16] was inactive. Moreover, the inhibition in test [5] was 87% (active).
